AMA1 RON2 block = inhibitors of Plasmodium falciparum AMA1-RON2 interaction | AlphaScreen AMA1-biotinylated RON2 peptide binding | Potency, µM (doses to about 58.2 µM), for the others: top-dose activity change, negative = inhibition, hits mostly inhibitors | hit rate 0.2% among 360,000 | AID 720542;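 further: 0% = vehicle wells and -100% = peptide control; nearly all actives have a fitted effect of over 45% in size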
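AMA1 (3D7) with his tag at 25 nM final met compounds first, then biotinylated RON2 peptide at 25 nM; detection used donor plus acceptor beads, 10 µg/mL apiece, read by AlphaScreen after 30 min at room temperature.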
AmpC inh no detg = blocks E. coli AmpC beta-lactamase in detergent-free assay | P00811 | hit rate 0.52% among 330,000 | Potency, µM (titrated, usually from 57.1 µM), inactives show top-dose activity change, negative = inhibition, actives largely listed as inhibitors | AID 485341 | AmpC nitrocefin hydrolysis, absorbance 480 nm, 0.0001% Triton;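 further: plate controls were no compound for no effect and no enzyme for full effect; nearly all actives have a fitted effect of over 20% in size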
Target sequence (P00811 whole entry, looked up): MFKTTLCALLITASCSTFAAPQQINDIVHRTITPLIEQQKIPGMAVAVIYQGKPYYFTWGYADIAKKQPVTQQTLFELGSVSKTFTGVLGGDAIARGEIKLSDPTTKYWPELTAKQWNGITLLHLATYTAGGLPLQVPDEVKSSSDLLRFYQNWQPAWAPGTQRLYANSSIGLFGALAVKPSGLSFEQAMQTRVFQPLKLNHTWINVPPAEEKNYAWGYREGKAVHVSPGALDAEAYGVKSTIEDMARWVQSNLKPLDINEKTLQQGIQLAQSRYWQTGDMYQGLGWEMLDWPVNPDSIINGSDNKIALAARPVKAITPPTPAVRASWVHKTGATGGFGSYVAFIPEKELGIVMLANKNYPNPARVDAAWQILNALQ
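20 mM phosphate pH 7.0 + 0.01% (detergent screen) or 0.0001% Triton X-100; 5.3 nM AmpC reagent; cpd preinc 15 min RT; nitrocefin (800 uM stock) to start; A480 q20 s × 4 min; Activity was normalised to no-enzyme and no-compound control wells.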
FBPA Giardia inh = Giardia lamblia aldolase inhibition; A8B2U2; purified Giardia FBPA; Potency, µM (series often up to 59.6 µM), for inactives: at the highest dose activity, negative = inhibition, actives largely listed as inhibitors; hit rate 0.71% among 290,000; further: nearly all actives have a fitted effect of over 55% in size
Target sequence (A8B2U2 whole entry, looked up): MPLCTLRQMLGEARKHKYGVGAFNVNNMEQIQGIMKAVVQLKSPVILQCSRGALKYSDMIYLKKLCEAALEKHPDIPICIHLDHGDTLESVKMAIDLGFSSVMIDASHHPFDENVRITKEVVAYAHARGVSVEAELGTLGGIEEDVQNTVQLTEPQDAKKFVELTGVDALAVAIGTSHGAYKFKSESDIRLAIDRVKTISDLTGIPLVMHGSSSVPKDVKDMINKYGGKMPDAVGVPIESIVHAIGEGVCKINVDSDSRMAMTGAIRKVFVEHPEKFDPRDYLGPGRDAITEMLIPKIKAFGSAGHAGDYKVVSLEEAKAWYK
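Giardia FBPA (40 nM reagent) was preincubated 10 min at RT with compound (up to 57.5 uM final), then substrate plus GAPDH/TPI/NAD/arsenate coupling system with diaphorase/resazurin was added; resorufin fluorescence (525/598 nm) was read after 20 min.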
AmpC inh detg = inhibitors of E. coli AmpC beta-lactamase with detergent; P00811; AmpC hydrolysis of nitrocefin, absorbance 480 nm, 0.01% Triton; Potency, µM (highest dose often 114 µM), inactives show at the top dose activity change, negative = inhibition, usual class: inhibitors; hit rate 0.041% among 370,000;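 further: 0% = no-compound wells and -100% = no-enzyme wells; nearly all actives have a fitted effect of over 25% in size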
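AmpC (5.3 nM in the dispensed reagent) in 20 mM phosphate pH 7.0 with 0.01% (detergent screen) or 0.0001% Triton X-100 was preincubated with compounds for 15 min at room temperature. Nitrocefin was then added from an 800 uM solution, and hydrolysis was followed at 480 nm.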
* hit, by the source's call; ? = inconclusive; . = not tested or not shown; ! = a repeat was not active; [ ] = remark or other dose. This is a sample that favours compounds with a hit; in the whole collection about 1.1% have one here. The call rests on the fitted dose curve; in most records, active means well fitted curve in the direction sought with a large enough effect; inconclusive means small, poorly fitted or top-dose-only effect, or another doubt; inactive means no such curve, though single readings can be large; an effect the other way counts as inactive or inconclusive. Unless noted, on the % scale 0 is the no-effect control and ±100 the full control effect; potency means the concentration at half of the fitted maximal effect.

SMILES	AMA1 RON2 block	AmpC inh no detg	FBPA Giardia inh	AmpC inh detg
O=C(CSc1nc(O)cc(=O)n1-c1ccccc1)NCc1ccccc1	5%	-37%	-1%	-6%
CCn1c(SCC(=O)N=Nc2c(O)[nH]c3ccccc23)nc2ccccc21	-16%	5µM*	-8%	-8%
O=[N+]([O-])c1cccc(Cn2cnc3c(=S)nc[nH]c32)c1	64%	.	.	.
O=C1C(c2[nH]c3ccc(S(=O)(=O)O)cc3c2O)=Nc2ccc(S(=O)(=O)O)cc21	.	.	18µM*	.
Cn1c2cc(B(O)O)sc2c2cnn(Cc3ccc(F)cc3F)c(=O)c21	.	3.5µM*	.	3.5µM*
O=C(N/N=C/C(Cl)=C/c1ccccc1)c1ccccn1	88%	-13%	-1%	0%
O=C(Oc1ccccc1)N1CCC2(CC1)CCN(c1ccccc1)CC2	.	.	1%	.
CSc1ccc(N=Nc2c(C)[nH]n(C)c2=O)cc1	14µM*	49%	-29%	-12%
CCOC(=O)N1CCN(CC(O)COc2ccccc2C(C)C)CC1 (centres undefined)	-1%	133%	-4%	-5%
CNC(=O)C1CCC(Cn2c(=O)c3sccc3n(CC(=O)Nc3ccc(C)c(C)c3)c2=O)CC1 (centres undefined)	.	.	.	17%
O=C(COc1ccccc1C(=O)N/N=C\c1ccc(O)c(O)c1)N/N=C/c1ccc(O)c(O)c1	?	40µM*	-22%	?
COc1ccc(S(=O)(=O)/N=C2/C=CC(=O)C(C)=C2C)cc1	1%	-54%	?	0%
COCCCN1C(=O)C(CC(=O)NCCCN(C)C)CC(C(=O)N(C(C)C)C(C)C)=C1C (centres undefined)	4%	.	.	.
O=C(Nc1ccc(Oc2ccccc2)cc1)c1ccc(Cn2c(=O)[nH]c3ccsc3c2=O)cc1	-7%	16µM*	1%	-6%
COc1ccc(NC(=O)c2cc(-c3cc(F)ccc3OCC3CCCO3)n[nH]2)c(C)c1 (centres undefined)	-1%	.	.	.
CC1OC(Oc2c(-c3cc(O)c(O)c(O)c3)oc3cc(O)cc(O)c3c2=O)C(O)C(O)C1O (centres undefined)	-1%	-46%	10µM*	4%
Nc1nc(=S)c2ncn(C3OC(CO)CC3O)c2[nH]1 (centres undefined)	28%	.	.	.
CCN(CC#CCC(O)(c1ccccc1)C1CCCC1)C(C)C (centres undefined)	-3%	16%	.	3%
O=C(/C(=N\Nc1ccccc1)Sc1nnnn1-c1ccccc1)c1ccccc1	-15%	1.1µM*	-2%	?
Cc1nc2c(-c3ccccc3)c(C)[nH]n2c(=O)c1Cc1ccc(C(C)C)cc1	.	.	.	0%
O=C(O)CN1C(=O)/C(=C/c2ccc(SCc3ccccc3)o2)SC1=S	-4%	-18%	20µM*	0%
CCCc1nc(SCc2cccnc2)c2c(=O)n(C)c(=O)n(C)c2n1	-1%	40µM*	8%	0%
Oc1c(Cl)cc(Cl)cc1C(C#Cc1ccccc1)N1CCOCC1 (centres undefined)	-4%	0.32µM*	9%	1%
CC(C)C1CC(CCNCc2ccc(N(C)C)cc2)(c2ccccc2)CCO1 (centres undefined)	?	2%	5%	-4%
C=CCc1cc(Cl)ccc1OCCNCCN1CCOCC1	-21%	38%	?	-1%
SMILES	AMA1 RON2 block	AmpC inh no detg	FBPA Giardia inh	AmpC inh detg
O=C(CCc1ccccc1)NNC(=S)NC(=O)c1ccccc1	99%	-27%	14%	-14%
O=C(COC(=O)/C=C/c1cccc(C(F)(F)F)c1)NCc1ccccc1	3%	7.9µM*	3%	-14%
CCNc1nc(NC(C)C)nc(OCCNS(=O)(=O)c2cc(C)ccc2C)n1	1%	8%	6%	-14%
N#C/C(=C\c1ccc(O)c(O)c1)C(=O)c1ccc(O)c(O)c1	?	-16%	-28%	?
CCOc1ccc(-c2nc(SCC(=O)c3ccccc3)n[nH]2)cc1	.	.	.	0%
O=C(N/N=C\C=C\c1ccc(Br)cc1)c1ccc2c(c1)OCO2	11%	-33%	10%	45µM*
O=C(CN1CCCC1)Nc1ccc(NC(=O)Nc2ccccc2Cl)cc1	-2%	16µM*	1%	?
C=CS(=O)(=O)c1sc(Cl)c(N2CCOCC2)c1[N+](=O)[O-]	-22%	28µM*	-3%	?
Cc1nnc2c(N3CCN(c4ccccc4F)CC3)nc3ccc(C(=O)c4ccccc4)cc3n12	.	.	.	15%
Cc1cccc(C)c1NC(=O)COC(=O)c1c2c(nc3ccccc13)/C(=C\c1ccc3c(c1)OCO3)CCC2	4%	28µM*	-2%	3%
Cc1ccccc1N1C(=O)/C(=C/c2ccco2)C(=O)NC1=S	.	7.1µM*	?	45µM*
CCc1ccc(C2CC(c3ccc(F)cc3)Nc3nc(N)nn32)cc1 (centres undefined)	0%	4.5µM*	2%	10%
N#CC(C#N)=Cc1ccc(O)c(O)c1	71%	-19%	14µM*!	?
CCN(c1ccccc1)S(=O)(=O)c1ccc(C(=O)Nc2nnc(COC)o2)cc1	-3%	-27%	?	0%
OC1(c2ccc(Cl)c(C(F)(F)F)c2)CCN(CCCC(c2ccc(F)cc2)c2ccc(F)cc2)CC1	.	.	-13%	.
COc1ccc(N=Nc2cnc(C)nc2-c2ccccc2)cc1	?	?	-4%	1%
Cc1ncc(N=Nc2ccccc2Cl)c(-c2ccccc2)n1	25µM*	2%	0%	-11%
Oc1cccc2c(NC(=S)Nc3ccc(SC(F)F)cc3)cccc12	29%	-49%	1.8µM*	-4%
CCN(CC)S(=O)(=O)c1cc(NC(=O)COC(=O)C2CCC2)ccc1C	0%	-15%	.	4%
Cc1ccnc(NS(=O)(=O)c2ccc(NC(=O)c3ccc(S(=O)(=O)N4CC(C)OC(C)C4)cc3)cc2)n1 (centres undefined)	-6%[11.6 µM]	32µM*	0%	-3%
CC(=O)Nc1ccc(C(=O)Nc2ccc(S(=O)(=O)N3CCOCC3)cc2)cc1	-4%	-10%	9%	-5%
COc1ccc(CN2CCC(N3CC(C)OC(C)C3)CC2)c(OC)c1OC (centres undefined)	13µM*	-11%	?	?
Cn1c(=O)c(Nc2ccc(O)cc2)c2c3c(cccc31)C(=O)c1ccccc1-2	25µM*	-59%	?	0%
Clc1nssc1=Nc1ccc(Br)cc1	-25%	-31%	?	-5%
Nc1ncc(Br)cc1N=Cc1ccccc1	-20%	-14%	1.1µM*	-8%
CCN1C(=O)c2ccccc2S(=O)(=O)c2ccc(C(=O)NC(C)C)cc21	-7%	-14%	1%	1%
CC1=C(C)/C(=N\OS(=O)(=O)c2ccc(C)cc2)C=CC1=O	?	-28%	4µM*	0%
CC(C)(C)c1cc(CCC(=O)NNC(=S)NC(=O)c2ccccc2)cc(C(C)(C)C)c1O	88%	1.6µM*	-28%	-11%
